This note sets out measurements from PubChem BioAssay (EPA / NIEHS).

Inconclusive results are not listed. Calls of active or inactive are those of the source. Rule for the calls: active = hit-call score of the fitted dose curve at least 0.9, where 1 is the maximum; inconclusive = response in the unintended direction; inactive = score below 0.9.

In test [1] the target is human Leukotriene B4 Receptor 1 (LTB4-BLT1), LTB4R (gene 1241) (UniProt Q15722). The experiment in a line: NVS_GPCR_hLTB4_BLT1: NovaScreen (NVS) G Protein-Coupled Receptor Assay for human Leukotriene B4 Receptor 1 (LTB4-BLT1) (AID 2283271). The method, then: NVS_GPCR_hLTB4_BLT1 is a biochemical, single-readout assay that uses extracted gene-proteins from Human neutrophils in a cell-free assay. Measurements were taken 1 hour after chemical dosing in a 48-well plate.NVS_GPCR_hLTB4_BLT1 is one of one assay component(s) measured or calculated from the NVS_GPCR_hLTB4_BLT1 assay. It is designed to make measurements of radioligand binding, a form of binding reporter, as detected with scintillation counting signals by Filter-based radiodetection technology.Data from the assay component NVS_GPCR_hLTB4_BLT1 was analyzed into 1 assay endpoint. This assay endpoint, NVS_GPCR_hLTB4_BLT1, was analyzed in the positive analysis fitting direction relative to DMSO as the negative control and baseline of activity. Using a type of binding reporter, loss-of-signal activity can be used to understand changes in the binding as they relate to the gene LTB4R. Furthermore, this assay endpoint can be referred to as a primary readout, because the performed assay has only produced 1 assay endpoint. To generalize the intended target to other relatable targets, this assay endpoint is annotated to the gpcr intended target family, where the subfamily is rhodopsin-like receptor. […]

Test [2] has as its target human Dopamine Receptor D2 (DRD2), DRD2 (gene 1813) (UniProt P14416). The experiment in a line: NVS_GPCR_hDRD2s: NovaScreen (NVS) G Protein-Coupled Receptor Assay for human Dopamine Receptor D2 (DRD2) (AID 2283266). The method, then:
(§1) NVS_GPCR_hDRD2s is a biochemical, single-readout assay that uses extracted gene-proteins from CHO in a cell-free assay. Measurements were taken 1.5 hours after chemical dosing in a 96-well plate.NVS_GPCR_hDRD2s is one of one assay component(s) measured or calculated from the NVS_GPCR_hDRD2s assay. It is designed to make measurements of radioligand binding, a form of binding reporter, as detected with scintillation counting signals by Filter-based radiodetection technology.Data from the assay component NVS_GPCR_hDRD2s was analyzed into 1 assay endpoint. This assay endpoint, NVS_GPCR_hDRD2s, was analyzed in the positive analysis fitting direction relative to DMSO as the negative control and baseline of activity. Using a type of binding reporter, loss-of-signal activity can be used to understand changes in the binding as they relate to the gene DRD2. Furthermore, this assay endpoint can be referred to as a primary readout, because the performed assay has only produced 1 assay endpoint. To generalize the intended target to other relatable targets, this assay endpoint is annotated to the gpcr intended target family, where the subfamily is rhodopsin-like receptor.
(§2) Binding assays used specific radioligands (tritiated, iodinated) with non-radioactive competitive displacement ligands in agonist or antagonist protocols (as indicated) and various reference compounds and inhibitors to titrate specific binding to receptors and transporters. Most enzyme assays (CYPs, kinases, phosphatases, proteases, HDACs) used recombinant protein and specific substrates (fluorescence mostly, some colorimetric and radioactive) and inhibitors, followed by a biochemical separation of substrate and product. All assays for the biochemical HTS were initially run in duplicate at a single concentration (10 uM for CYP450 assays and 25 uM for all others). […] Each assay was run with positive and negative controls, and concurrent controls on every plate. The follow-up (secondary) screen tested active chemical-pairs in concentration series, as well as a few additional assays not tested in the primary screen, some selected negative inactives, and several cases re-run in the concentration series for confirmatory purposes.

Test [3] addresses human Histamine 1 Receptor (H1), HRH1 (gene 3269) (UniProt P35367). The experiment in a line: NVS_GPCR_hH1: NovaScreen (NVS) G Protein-Coupled Receptor Assay for human Histamine 1 Receptor (H1) (AID 2283268). In short, it runs like this: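 Cell-free radioligand displacement at human H1 receptor, 1 h, filter scintillation counting; primary screen 25 uM in duplicate, hits in concentration series; loss of binding fitted vs DMSO.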

Test [4] deals with human Endothelin Receptor Type B (ETB), EDNRB (gene 1910) (UniProt P24530). The experiment in a line: NVS_GPCR_hETB: NovaScreen (NVS) G Protein-Coupled Receptor Assay for human Endothelin Receptor Type B (ETB) (AID 2283267). An outline of the steps:
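Human astrocytoma cell membranes; radioligand competitive binding read by filter scintillation counting 4 hours after dosing. Single-concentration duplicate screen at 25 uM, then singleton concentration-response up to 50 uM; loss of signal versus DMSO.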

Test [5] has as its target D(1A) dopamine receptor (Homo sapiens) (UniProt P21728). The test can be described thus: NVS_GPCR_hDRD1: NovaScreen (NVS) G Protein-Coupled Receptor Assay for human Dopamine Receptor D1 (DRD1) (AID 2283269). The method, then:
as §1, with “NVS_GPCR_hDRD1” for “NVS_GPCR_hDRD2s”, “HEK293” for “CHO”, “1 hour” for “1.5 hours”, “plate.NVS_GPCR_hDRD1” for “plate.NVS_GPCR_hDRD2s”, “NVS_GPCR_hDRD1,” for “NVS_GPCR_hDRD2s,”, “DRD1.” for “DRD2.”
as §2

Test [6] concerns the target Muscarinic acetylcholine receptor M1 (Homo sapiens) (UniProt P11229). The test can be described thus: NVS_GPCR_hM1: NovaScreen (NVS) G Protein-Coupled Receptor Assay for human Muscarinic, M1 Receptor (AID 2283270). In short, it runs like this:
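Cell-free radioligand displacement using membrane protein extracted from CHO cells, read by filter-based scintillation counting 1 h after dosing. Loss of bound signal fitted versus DMSO; primary screen single concentration 25 uM in duplicate, actives followed by concentration series.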

Test [7] addresses Muscarinic acetylcholine receptor M2 (Homo sapiens) (UniProt P08172). The test can be described thus: NVS_GPCR_hM2: NovaScreen (NVS) G Protein-Coupled Receptor Assay for human Muscarinic, M2 Receptor (AID 2283273). An outline of the steps: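 Cell-free radioligand binding using membranes from CHO cells expressing the receptor; filter-based scintillation counting after 1 hour of compound exposure. Loss of specific binding relative to DMSO baseline; primary screen at 25 uM in duplicate, actives then run in concentration series.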

Test [8] concerns the target human Muscarinic, M4 Receptor, CHRM4 (gene 1132) (UniProt P08173). The experiment in a line: NVS_GPCR_hM4: NovaScreen (NVS) G Protein-Coupled Receptor Assay for human Muscarinic, M4 Receptor (AID 2283274). An outline of the steps: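 Cell-free radioligand displacement using CHO-derived human M4 receptor protein, 1 h after dosing; bound radioactivity by filtration and scintillation counting. Primary screen single 25 uM duplicate, actives followed in concentration series.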

The target of test [9] is human Endothelin Receptor Type A (ETA), EDNRA (gene 1909) (UniProt P25101). The test can be described thus: NVS_GPCR_hETA: NovaScreen (NVS) G Protein-Coupled Receptor Assay for human Endothelin Receptor Type A (ETA) (AID 2283265). In short, it runs like this: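 Cell-free radioligand displacement using SH-SY5Y-derived protein, 3 h incubation, filter-based scintillation counting. Primary screen in duplicate at 25 uM; actives then run in concentration-response up to 50 uM; loss of binding fitted versus DMSO.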

For test [10], the target named is Muscarinic acetylcholine receptor M3 (Homo sapiens) (UniProt P20309). The experiment in a line: NVS_GPCR_hM3: NovaScreen (NVS) G Protein-Coupled Receptor Assay for human Muscarinic, M3 Receptor (AID 2283272). An outline of the steps:
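Radioligand displacement binding on human M3 receptor in CHO-derived membranes, 1 h incubation, filter-based scintillation counting. Primary screen in duplicate at 25 uM; actives followed up in concentration series; loss of signal versus DMSO.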

Chain of human Muscarinic, M4 Receptor, CHRM4 (gene 1132) (P08173 whole entry, looked up): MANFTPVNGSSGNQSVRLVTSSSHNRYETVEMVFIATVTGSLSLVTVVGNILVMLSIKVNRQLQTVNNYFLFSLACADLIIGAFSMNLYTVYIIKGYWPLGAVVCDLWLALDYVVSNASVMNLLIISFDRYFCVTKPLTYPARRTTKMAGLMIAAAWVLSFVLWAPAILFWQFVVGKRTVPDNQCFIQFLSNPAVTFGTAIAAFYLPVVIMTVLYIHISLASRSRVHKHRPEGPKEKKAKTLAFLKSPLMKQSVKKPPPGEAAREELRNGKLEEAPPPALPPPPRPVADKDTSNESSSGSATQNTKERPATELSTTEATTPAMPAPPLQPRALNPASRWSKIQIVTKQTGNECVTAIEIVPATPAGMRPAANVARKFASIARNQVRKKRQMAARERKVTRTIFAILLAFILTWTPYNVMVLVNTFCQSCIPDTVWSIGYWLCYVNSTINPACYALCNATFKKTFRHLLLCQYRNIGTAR
Chain of Muscarinic acetylcholine receptor M2 (Homo sapiens) (P08172 whole entry, looked up): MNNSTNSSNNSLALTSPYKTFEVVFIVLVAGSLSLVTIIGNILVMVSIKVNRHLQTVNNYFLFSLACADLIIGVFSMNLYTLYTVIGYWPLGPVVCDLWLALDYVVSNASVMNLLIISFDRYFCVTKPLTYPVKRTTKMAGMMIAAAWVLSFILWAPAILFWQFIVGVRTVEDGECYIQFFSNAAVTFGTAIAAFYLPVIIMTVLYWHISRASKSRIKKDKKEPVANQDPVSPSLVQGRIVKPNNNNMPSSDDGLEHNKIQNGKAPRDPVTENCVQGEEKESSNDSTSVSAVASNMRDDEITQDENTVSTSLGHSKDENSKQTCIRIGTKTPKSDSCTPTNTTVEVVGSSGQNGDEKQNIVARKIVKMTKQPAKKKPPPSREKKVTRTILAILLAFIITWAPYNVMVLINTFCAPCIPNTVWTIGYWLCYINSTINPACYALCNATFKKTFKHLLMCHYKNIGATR
Chain of human Dopamine Receptor D2 (DRD2), DRD2 (gene 1813) (P14416 whole entry, looked up): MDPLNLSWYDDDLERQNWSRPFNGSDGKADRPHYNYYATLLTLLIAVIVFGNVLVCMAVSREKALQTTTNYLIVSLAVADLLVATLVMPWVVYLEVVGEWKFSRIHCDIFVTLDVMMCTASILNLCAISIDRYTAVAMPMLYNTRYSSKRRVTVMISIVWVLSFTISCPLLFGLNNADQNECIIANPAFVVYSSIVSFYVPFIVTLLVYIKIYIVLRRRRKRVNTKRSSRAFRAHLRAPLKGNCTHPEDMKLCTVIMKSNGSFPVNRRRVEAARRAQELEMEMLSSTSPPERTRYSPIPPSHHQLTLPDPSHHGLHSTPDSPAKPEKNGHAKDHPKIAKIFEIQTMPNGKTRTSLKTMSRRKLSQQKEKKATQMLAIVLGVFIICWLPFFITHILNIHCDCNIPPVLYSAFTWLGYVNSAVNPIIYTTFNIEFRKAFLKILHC
Chain of D(1A) dopamine receptor (Homo sapiens) (P21728 whole entry, looked up): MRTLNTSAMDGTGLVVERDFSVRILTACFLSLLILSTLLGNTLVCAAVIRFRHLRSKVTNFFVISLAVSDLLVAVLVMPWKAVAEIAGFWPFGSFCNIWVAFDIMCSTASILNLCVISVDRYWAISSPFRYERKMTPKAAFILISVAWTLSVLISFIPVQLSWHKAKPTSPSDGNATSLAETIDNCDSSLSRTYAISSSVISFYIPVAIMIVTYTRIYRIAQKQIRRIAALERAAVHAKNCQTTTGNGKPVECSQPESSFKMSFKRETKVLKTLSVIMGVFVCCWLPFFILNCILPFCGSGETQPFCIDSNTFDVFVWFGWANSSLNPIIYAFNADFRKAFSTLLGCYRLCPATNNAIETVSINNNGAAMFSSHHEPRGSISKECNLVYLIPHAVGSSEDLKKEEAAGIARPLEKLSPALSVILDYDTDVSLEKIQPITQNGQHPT
Chain of human Histamine 1 Receptor (H1), HRH1 (gene 3269) (P35367 whole entry, looked up): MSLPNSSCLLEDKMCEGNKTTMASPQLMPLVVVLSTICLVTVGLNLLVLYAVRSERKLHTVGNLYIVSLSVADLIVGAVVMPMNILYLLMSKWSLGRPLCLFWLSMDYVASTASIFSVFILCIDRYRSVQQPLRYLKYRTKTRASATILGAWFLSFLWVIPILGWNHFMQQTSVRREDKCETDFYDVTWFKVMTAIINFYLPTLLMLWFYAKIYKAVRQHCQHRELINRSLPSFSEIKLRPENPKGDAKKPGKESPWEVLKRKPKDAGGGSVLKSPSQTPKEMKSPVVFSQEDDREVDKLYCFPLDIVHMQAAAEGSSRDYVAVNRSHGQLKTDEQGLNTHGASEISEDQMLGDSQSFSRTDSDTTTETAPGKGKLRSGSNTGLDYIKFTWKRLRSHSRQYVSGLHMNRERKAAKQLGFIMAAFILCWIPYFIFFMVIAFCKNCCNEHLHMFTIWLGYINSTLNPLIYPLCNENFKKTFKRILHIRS
Chain of Muscarinic acetylcholine receptor M1 (Homo sapiens) (P11229 whole entry, looked up): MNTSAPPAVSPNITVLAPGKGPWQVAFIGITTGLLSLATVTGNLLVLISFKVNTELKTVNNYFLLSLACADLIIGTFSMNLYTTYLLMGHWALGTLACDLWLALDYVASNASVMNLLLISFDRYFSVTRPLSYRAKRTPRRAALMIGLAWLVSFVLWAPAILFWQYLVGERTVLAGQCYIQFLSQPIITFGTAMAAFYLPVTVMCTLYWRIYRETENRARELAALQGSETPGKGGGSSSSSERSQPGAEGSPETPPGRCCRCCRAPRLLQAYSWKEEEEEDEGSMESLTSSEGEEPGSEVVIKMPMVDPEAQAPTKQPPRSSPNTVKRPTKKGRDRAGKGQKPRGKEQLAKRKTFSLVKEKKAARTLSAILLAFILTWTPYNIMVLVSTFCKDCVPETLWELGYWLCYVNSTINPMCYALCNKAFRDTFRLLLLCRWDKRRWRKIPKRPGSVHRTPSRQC
Chain of human Leukotriene B4 Receptor 1 (LTB4-BLT1), LTB4R (gene 1241) (Q15722 whole entry, looked up): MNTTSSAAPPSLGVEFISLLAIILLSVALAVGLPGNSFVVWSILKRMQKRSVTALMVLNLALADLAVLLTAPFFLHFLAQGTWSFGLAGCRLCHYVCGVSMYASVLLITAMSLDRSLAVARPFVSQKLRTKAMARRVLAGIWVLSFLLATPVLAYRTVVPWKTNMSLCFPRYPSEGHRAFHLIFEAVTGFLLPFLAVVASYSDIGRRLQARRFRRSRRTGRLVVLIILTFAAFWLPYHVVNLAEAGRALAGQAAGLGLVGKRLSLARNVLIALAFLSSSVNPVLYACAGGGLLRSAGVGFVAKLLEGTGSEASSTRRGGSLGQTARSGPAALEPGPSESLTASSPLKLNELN
Chain of human Endothelin Receptor Type B (ETB), EDNRB (gene 1910) (P24530 whole entry, looked up): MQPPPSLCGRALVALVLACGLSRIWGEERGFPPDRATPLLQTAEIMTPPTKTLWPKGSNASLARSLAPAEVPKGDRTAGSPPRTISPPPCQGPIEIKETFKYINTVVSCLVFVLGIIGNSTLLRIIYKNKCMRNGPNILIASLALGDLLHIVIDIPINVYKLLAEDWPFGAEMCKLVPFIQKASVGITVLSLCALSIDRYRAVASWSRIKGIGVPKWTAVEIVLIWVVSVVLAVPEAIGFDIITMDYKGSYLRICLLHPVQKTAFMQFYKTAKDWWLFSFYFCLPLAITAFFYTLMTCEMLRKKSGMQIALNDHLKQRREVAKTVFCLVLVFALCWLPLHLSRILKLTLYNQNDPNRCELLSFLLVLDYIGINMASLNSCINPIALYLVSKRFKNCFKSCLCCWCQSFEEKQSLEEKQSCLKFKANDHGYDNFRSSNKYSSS
Chain of Muscarinic acetylcholine receptor M3 (Homo sapiens) (P20309 whole entry, looked up): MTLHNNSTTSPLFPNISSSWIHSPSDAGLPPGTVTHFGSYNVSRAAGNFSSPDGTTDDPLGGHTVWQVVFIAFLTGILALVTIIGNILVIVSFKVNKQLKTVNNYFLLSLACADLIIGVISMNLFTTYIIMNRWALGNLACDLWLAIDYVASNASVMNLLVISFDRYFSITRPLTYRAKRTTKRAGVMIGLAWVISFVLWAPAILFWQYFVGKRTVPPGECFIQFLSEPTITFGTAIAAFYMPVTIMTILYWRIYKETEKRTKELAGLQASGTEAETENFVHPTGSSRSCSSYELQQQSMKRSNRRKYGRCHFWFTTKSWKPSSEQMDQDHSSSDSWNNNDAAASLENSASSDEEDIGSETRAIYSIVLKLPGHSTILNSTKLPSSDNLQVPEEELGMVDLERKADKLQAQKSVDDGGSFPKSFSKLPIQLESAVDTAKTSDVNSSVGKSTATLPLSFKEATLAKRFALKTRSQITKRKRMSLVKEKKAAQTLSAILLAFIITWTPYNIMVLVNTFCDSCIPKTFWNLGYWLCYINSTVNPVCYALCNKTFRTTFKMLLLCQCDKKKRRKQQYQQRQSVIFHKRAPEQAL
Chain of human Endothelin Receptor Type A (ETA), EDNRA (gene 1909) (P25101 whole entry, looked up): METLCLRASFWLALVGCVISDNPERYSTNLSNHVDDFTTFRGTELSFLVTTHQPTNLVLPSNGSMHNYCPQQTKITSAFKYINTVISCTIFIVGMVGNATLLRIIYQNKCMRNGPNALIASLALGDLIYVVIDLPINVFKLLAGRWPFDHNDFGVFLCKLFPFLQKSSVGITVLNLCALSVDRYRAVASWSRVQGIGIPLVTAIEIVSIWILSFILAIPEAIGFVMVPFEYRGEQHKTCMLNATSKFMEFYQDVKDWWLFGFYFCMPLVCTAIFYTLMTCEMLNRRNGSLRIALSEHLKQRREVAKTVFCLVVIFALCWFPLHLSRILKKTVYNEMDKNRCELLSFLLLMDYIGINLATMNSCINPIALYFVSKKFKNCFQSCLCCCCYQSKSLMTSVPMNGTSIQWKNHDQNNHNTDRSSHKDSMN

Regarding `Cc1cccc(C)c1N`, the outcome in [1] was inactive.

Take `Cc1cc(-c2ccc(N)c(C)c2)ccc1N`: the call in test [2] and in test [3] was inactive.

On to `COc1ccc(O)c(C(C)(C)C)c1`, for which, in test [2], the AC50 is 25 µM (active).

For `Oc1ccc(C(c2ccc(O)cc2)(C(F)(F)F)C(F)(F)F)cc1`, the AC50 in test [2] was 9.39 µM (active); in test [5] it was 2.86 µM (active); in [6], 37 µM (active); in [8], 32.5 µM (active). Moreover, the compound was classed as inactive in [4] and in test [7].

Consider `CCC(=O)O[C@H]1CC[C@H]2[C@@H]3CCC4=CC(=O)CC[C@]4(C)[C@H]3CC[C@]12C`, for which the call in [7] was inactive. Also, the AC50 in [8] was 2.04 µM (active).

For `CCCCCCCCCC[N+](C)(C)CCCCCCCCCC`, the concentration at half-maximal activity (AC50) was 6.49 µM (active) in test [9]; 5.51 µM (active) in [2]; 16.4 µM (active) in [4]; 6.19 µM (active) in [3]; 2.6 µM (active) in test [5]; 7.03 µM (active) in [6]. Besides, the results for the AC50 in test [10], in test [7] and in test [8] were 3.37 µM (active), 6.18 µM (active) and 3.56 µM (active), respectively.

With `O=C(N[C@H]1CN2CCC1CC2)c1cc2ccoc2cn1`, in test [7], the AC50 is 25 µM (active).

For the compound `CCC(C)(c1ccc(O)cc1)c1ccc(O)cc1`, the AC50 in [5] was 11.3 µM (active).

Take `O=C(O)C(F)(F)C(F)(F)C(F)(F)C(F)(F)C(F)(F)C(F)(F)C(F)(F)C(F)(F)C(F)(F)F`: in test [5], the AC50 was 16.8 µM (active).

For the compound `CC(C)(c1ccccc1)c1ccc(O)cc1`, the call in test [2] and in test [1] was inactive. In test [5], the AC50 was 25 µM (active).
